Assay results taken from PubChem BioAssay AID504339 (National Center for Advancing Translational Sciences (NCATS), 2011).
Where “and” joins values, the source holds several entries; their conditions need not be identical. Equal entries are not always repeated. Screen size: about 390,000 compounds; about 17,000 (4.4%) were called active. Where a call stands in place of a potency, no number is given. Roughly 8% stayed inconclusive and do not appear here. Calls follow the shape of the dose curve; as a rule, active = well fitted inhibition curve with a large enough effect; inconclusive = small, poorly fitted or top-dose-only effect; inactive = no such curve, though single readings can be large or run the other way. The full list was thinned out, with actives kept by preference. Some compounds were tested as several samples or in several runs, with calls that do not always agree.

Molecular target: Lysine-specific demethylase 4A (Homo sapiens) (UniProt O75164)
Assay: qHTS Assay for Inhibitors of JMJD2A-Tudor Domain; also: nearly all actives have a fitted effect of over 50% in size
Conditions: AlphaScreen JMJD2A-Tudor / H3K4me3 peptide binding; series mostly up to 114 µM
Potency is read from the fitted curve at half-maximal effect.

Sequence of Lysine-specific demethylase 4A (Homo sapiens) (O75164 whole entry, looked up, the tested form may be a part): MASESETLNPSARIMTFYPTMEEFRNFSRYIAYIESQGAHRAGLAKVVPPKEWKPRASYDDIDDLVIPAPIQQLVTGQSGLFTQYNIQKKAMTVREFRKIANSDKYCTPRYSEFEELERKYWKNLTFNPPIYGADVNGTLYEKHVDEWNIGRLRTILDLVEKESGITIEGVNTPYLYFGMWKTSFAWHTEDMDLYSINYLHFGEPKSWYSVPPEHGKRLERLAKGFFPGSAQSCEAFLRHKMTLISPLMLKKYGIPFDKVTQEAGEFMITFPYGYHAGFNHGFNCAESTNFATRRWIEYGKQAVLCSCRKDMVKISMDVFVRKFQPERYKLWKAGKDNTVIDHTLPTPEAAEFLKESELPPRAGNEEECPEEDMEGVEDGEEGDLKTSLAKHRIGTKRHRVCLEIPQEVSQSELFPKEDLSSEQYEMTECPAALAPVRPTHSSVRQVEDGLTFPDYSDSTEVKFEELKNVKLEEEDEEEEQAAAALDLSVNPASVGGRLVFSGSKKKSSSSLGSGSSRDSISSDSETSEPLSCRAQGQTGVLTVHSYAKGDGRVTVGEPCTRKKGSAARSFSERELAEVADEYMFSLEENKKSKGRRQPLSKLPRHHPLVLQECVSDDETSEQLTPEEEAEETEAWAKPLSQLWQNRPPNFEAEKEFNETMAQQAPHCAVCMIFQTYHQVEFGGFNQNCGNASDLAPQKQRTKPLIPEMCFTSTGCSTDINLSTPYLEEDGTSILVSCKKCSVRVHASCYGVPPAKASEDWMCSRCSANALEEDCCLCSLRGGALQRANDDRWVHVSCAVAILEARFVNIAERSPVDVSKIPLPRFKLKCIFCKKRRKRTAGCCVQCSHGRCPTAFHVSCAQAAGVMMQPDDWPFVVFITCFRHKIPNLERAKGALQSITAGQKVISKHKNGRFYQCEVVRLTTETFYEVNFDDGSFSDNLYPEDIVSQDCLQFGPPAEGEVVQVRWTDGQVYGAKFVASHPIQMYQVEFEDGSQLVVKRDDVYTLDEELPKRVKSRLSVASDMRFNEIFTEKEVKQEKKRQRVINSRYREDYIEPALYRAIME

Row | Compound | Potency
1 | O=C(O)c1cscn1 | 4.47 µM (active)
2 | COc1ccccc1CNC(=O)c1ccc(CS(=O)(=O)c2ccccc2)o1 | inactive
3 | O=C(NCCCc1ccccc1)c1ccc2c(c1)sc1nc(-c3ccc(F)cc3)cn12 | inactive
4 | N#C/C(=C\C1=C(N2CCOCC2)C(=C\c2ccccc2)/CC1)C(=O)Nc1ccccc1F | 4.47 µM (active)
5 | COc1ccccc1-n1c(=S)[nH]c2c(sc(=S)n2-c2ccc(C)cc2C)c1=O | 50.1 µM (active)
6 | Cc1ccc(-c2cn3c(n2)sc2cc(C(=O)NCCCc4ccccc4)ccc23)cc1 | inactive
7 | CCOC(=O)c1oc2ccc(S(=O)(=O)n3nc(-c4ccccc4OC)cc3N)cc2c1C | inactive
8 | CSCCC(NC(=O)c1cc([N+](=O)[O-])cc([N+](=O)[O-])c1)c1nc2ccccc2[nH]1 (stereo not given) | inactive
9 | COc1ccccc1NC(=O)Nc1nnc(Cc2ccc(F)cc2)s1 | inactive
10 | CN(C(=O)CSc1nc2ccc(NC(=O)COc3ccccc3)cc2s1)c1ccccc1 | inactive
11 | Cc1oc2ncnc(N3CCOCC3)c2c1C(=O)NCCc1ccccc1 | inactive
12 | O=C1CCCc2cc(S(=O)(=O)N3CCCC(C(=O)NCc4ccccc4)C3)ccc2N1 (stereo not given) | inactive
13 | COc1ccc(CNC(=O)c2cc3c(s2)-c2ccccc2OC3)cc1 | inactive
14 | COc1ccc(NC(=O)CSc2nncc(=O)n2N)cc1OC | inactive
15 | Cc1c(NC(=O)CN(C)CC(=O)Nc2ccc(F)c(F)c2F)c(=O)n(-c2ccccc2)n1C | inactive
16 | COc1ccc(C)cc1-n1c(-c2ccc(C)cc2)cc2c1CC(C)(C)CC2=O | inactive
17 | COc1ccc(CCNC(=O)c2cc3cccc4c3n2CC(C)S4)c(OC)c1OC (stereo not given) | inactive
18 | COc1ccc(-c2noc(CCC(=O)N(C)c3ccccc3C)n2)cc1 | inactive
19 | S=c1[nH]nc(-c2ccncc2)n1/N=C/c1ccccc1Cl | 3.16 µM (active)
20 | COc1ccc(-c2c(C)c3ccc(O)c(CN4CCCC4)c3oc2=O)cc1OC | inactive
21 | COc1ccc(OCC(=O)Nc2nnc(-c3ccco3)s2)cc1 | 79.4 µM (active)
22 | COc1ccc(N2CCC(CNC(=S)Nc3c(C)cccc3C)C2)cc1 (stereo not given) | 39.8 µM (active)
23 | COc1ccc(OC)c(-n2nnc(-c3nc(-c4cc(OC)c(OC)c(OC)c4)no3)c2C)c1 | inactive
24 | Cc1csc(NC(=O)CN2CCCCCC2)n1 | 1.58 µM (active)

Row | Compound | Potency
25 | CCN1C(=O)c2ccccc2Sc2ccc(NC(=O)Cc3ccc(OC)cc3)cc21 | inactive
26 | CCN(C(=O)COC(=O)Cc1c(F)cccc1Cl)c1c(N)n(Cc2ccccc2)c(=O)[nH]c1=O | inactive
27 | O=c1cc(CCl)nc2scc(-c3ccccc3)n12 | inactive
28 | CCOc1ccc(NC(=O)C2CCN(S(=O)(=O)c3cc(-c4noc(C)n4)ccc3C)CC2)cc1 | inactive
29 | C#CCOCCOCCOCCNc1nc(N2CCN(C(=O)CCCCCCCCCCNC(=O)Cn3cc(CCCCCN)nn3)CC2)nc(N2CCN(C(=O)CCCCCCCCCCNC(=O)[C@H](CO)n3cc(CCCSC)nn3)CC2)n1 | 79.4 µM (active)
30 | CC1=C(c2ccc(F)cc2)S(=O)(=O)N=C1N1CCC(C(=O)NCCc2ccccc2C)CC1 | inactive
31 | CCCc1nn2c(=O)cc(COC(=O)c3ccc(NC(=O)C(C)Oc4ccccc4)cc3)nc2s1 (stereo not given) | inactive
32 | O=S(=O)(c1cccc(C(F)(F)F)c1)N1CCN(c2nc(-c3cccs3)nc3ccccc23)CC1 | inactive
33 | CCC(C)Nc1oc(-c2ccc(COc3ccc(Cl)cc3)o2)nc1C#N (stereo not given) | inactive
34 | CCN(C(=O)CSc1nnc(C)n2c1cc1occc12)c1ccccc1 | inactive
35 | Cc1ccccc1C(=O)Nc1ccc(N2CCCCCC2)cc1 | 14.1 µM (active)
36 | COc1ccc(CNC(=O)CCc2c(C)nn(-c3ccc(N4CCCC4)nn3)c2C)cc1 | inactive
37 | Cc1ccccc1NC(=O)CCOc1ccccc1 | inactive
38 | COc1ccc(C(=O)COC(=O)C(O)c2ccccc2)c(OC)c1 (stereo not given) | inactive
39 | O=C(CCC1N=C2c3ccccc3N=C(SCc3ccccc3F)N2C1=O)NCCc1ccccc1 (stereo not given) | inactive
40 | CCCCc1nn2c(=O)cc(COC(=O)c3cccc(NC(=O)COc4ccccc4)c3)nc2s1 | inactive
41 | O=C(NC1CC(=O)N(c2ccc(F)cc2)C1)c1cccs1 (stereo not given) | inactive
42 | Cc1ccc(Cl)cc1N(C)C(=O)C1CCCN(c2ncnc3onc(-c4ccc(F)cc4)c23)C1 (stereo not given) | inactive
43 | CCc1ccc(N(CC)c2ncnc3nc[nH]c23)cc1 | inactive
44 | O=C(Nc1nc2ccc(F)cc2s1)c1nc(SCc2ccccc2F)ncc1Cl | inactive
45 | O=C(NCCc1csc(-c2ccc(C(F)(F)F)cc2)n1)C(=O)Nc1ccc(F)c(Cl)c1 | inactive
46 | O=C(C1CC(=O)N(C2CCCCC2)C1)N1CCN(c2ccccc2)CC1 (stereo not given) | inactive
47 | CCN(C(=O)Cn1cc(S(=O)(=O)N2CCN(c3ccccc3F)CC2)c2ccccc2c1=O)c1ccc(C)c(C)c1 | inactive
48 | CC(C)Sc1nc(N)nc2c1ncn2C1OC(CO)C(O)C1O (stereo not given) | inactive

Row | Compound | Potency
49 | Cc1ccc(S(=O)(=O)NCc2nc3nc(C)cc(C)n3n2)cc1 | inactive
50 | Cc1nnc(NCc2ccccc2)c2c1nnn2Cc1ccc(F)cc1 | inactive
51 | CC1CCCN(S(=O)(=O)c2ccc(C(=O)Nc3nnc(-c4ccncc4)o3)cc2)C1 (stereo not given) | inactive
52 | COCCCNC(=O)c1ccc2c(c1)ncn2-c1ccccc1OC | inactive
53 | O=C(NCC(c1ccc2c(c1)OCO2)N1CCN(c2ccccc2)CC1)C(=O)Nc1ccccc1F (stereo not given) | inactive
54 | O=S(=O)(NCCS(=O)(=O)N1CCN(c2ccccc2)CC1)c1ccc(Cl)cc1 | inactive
55 | Cc1cccc(C(=O)Nc2ccc(-c3nc4ccccc4s3)c(C)c2)c1 | inactive
56 | C#CCOCCOCCOCCNc1nc(N2CCN(C(=O)C(Cc3ccc(O)cc3)n3cc(C(N)CC(C)C)nn3)CC2)nc(N2CCN(C(=O)C(Cc3ccc(O)cc3)n3cc(C(N)C(C)CC)nn3)CC2)n1 (stereo not given) | 50.1 µM (active)
57 | CS(=O)(=O)N(CC(=O)NCc1ccco1)c1ccc2c(c1)OCO2 | inactive
58 | COc1ccc2c(c1)c(=O)c(C(=O)c1ccccc1)cn2CC(=O)Nc1ccc2c(c1)OCCO2 | inactive
59 | Cn1c(COc2ccccc2C(C)(C)C)nc2ccccc21 | inactive
60 | CCn1c(C)nc2c1C(=O)c1ccccc1C2=O | inactive
61 | COc1cccc(Nc2nc3ccccc3c3nncn23)c1 | inactive
62 | CC(=O)c1cccc(NC(=O)CSc2nc3c(c(=O)[nH]2)CCC3)c1 | inactive
63 | O=C(CN1C(=O)C2C3C=CC(C3)C2C1=O)Nc1nc(-c2ccccn2)cs1 (stereo not given) | 50.1 µM (active)
64 | Cc1ccc(CNC(=O)C2(C(F)(F)F)C/C(=C\Cc3ccccc3)CCCO2)o1 (stereo not given) | inactive
65 | CO/N=C(\C(=O)N[C@@H]1C(=O)N2C(C(=O)O)=C(COC(C)=O)CS[C@H]12)c1csc(N)n1 (stereo in doubt) | inactive and 79.4 µM (active) and 56.2 µM (active)
66 | COc1ccc2nc(N3C(=O)C(O)=C(C(=O)c4ccco4)C3c3ccco3)sc2c1 (stereo not given) | 0.794 µM (active)
67 | O=C(NCCCN1CCOCC1)c1cc(-c2ccc(Cl)cc2)on1 | inactive
68 | O=C(CN1CCN(c2ccc(O)cc2)CC1)Nc1ccc(-c2ccccc2)cc1 | 50.1 µM (active)
69 | CCCn1c2ccccc2c2cnn(CC(=O)NCC3CCN(Cc4ccc(C)cc4)CC3)c(=O)c21 | inactive
70 | CC(=O)N1CC[n+]2c(-c3ccc([N+](=O)[O-])cc3)csc21 | 7.94 µM (active)
71 | CCOC(=O)c1cnc2c(C)cc(C)cc2c1Nc1ccc(N2CCOCC2)cc1 | 35.5 µM (active)
72 | Cc1cccc(-n2c(=O)c3c(c4cc(C)ccc4n3C)n(CC(=O)Nc3ccccc3Cl)c2=O)c1 | inactive

Row | Compound | Potency
73 | CCN(CC)S(=O)(=O)c1ccc2c(c1)N(CC(=O)NCC(C)c1ccccc1)C(=O)CO2 (stereo not given) | inactive
74 | CCOc1ccc(OCC)c(NS(=O)(=O)c2ccc3[nH]c(=O)ccc3c2)c1 | inactive
75 | O=S(=O)(NCCc1ccccc1)c1ccccc1 | inactive
76 | COc1ccc(-c2nc3ccccc3n2CCC(C)C)cc1OC | inactive
77 | Cc1c(CNC(C)c2ccccc2)c(C(=O)O)c(C)n1Cc1c(F)cccc1Cl (stereo not given) | inactive
78 | COc1ccc(-c2nc(CN3CCC(C(=O)NCc4ccccc4)CC3)c(C)o2)cc1OC | inactive
79 | CN(Cc1ccccc1)C(=O)c1cc2c(=O)n(C)c3ccccc3c2s1 | inactive
80 | COc1ccc(/C=C/C(=O)c2cc(Br)ccc(=O)c2O)cc1 | 31.6 µM (active)
81 | CCOc1cc(C2C(C(=O)OC)=C(C)NC3=C2C(=O)c2ccccc23)ccc1O (stereo not given) | 50.1 µM (active)
82 | COc1ccc(CNC(=O)C2=Cc3cccc(OC)c3OC2)cc1OC | inactive
83 | N#Cc1nc(COc2ccc(-c3ccccc3)cc2)oc1NCc1cccnc1 | 44.7 µM (active)
84 | Cc1ccccc1NC(=O)CN1C(=O)C(C)(C)c2ccccc21 | inactive
85 | CC1CCc2noc(NC(=O)c3ccc([N+](=O)[O-])cc3)c2C1 (stereo not given) | inactive
86 | Cc1ccc(N2CC(C(=O)Nc3ccc(N(C)C)cc3)CC2=O)cc1Cl (stereo not given) | inactive
87 | CCOC(=O)c1cccc(NC(=O)Cn2cnc3nc4c(cc3c2=O)CCCC4)c1 | inactive
88 | Cc1c(NC(=O)Nc2ccc(F)c(Cl)c2)c(=O)n(-c2ccccc2)n1C | inactive
89 | Cc1c(Cl)cccc1NC(=O)c1noc2c1CCCC2 | inactive
90 | CCN1CCN(C(c2ccc(C)cc2)c2c(O)cc(C)n(Cc3ccco3)c2=O)CC1 (stereo not given) | inactive
91 | Cc1ccc(-n2nc(CO)c(C(=O)NCCc3ccccc3)n2)cc1 | inactive
92 | CC(O)c1ccc(OCCN(C)c2ccccn2)cc1 (stereo not given) | inactive
93 | CCOc1cc2[nH]c(=O)n(Cc3ccc(C(=O)NCCCN4CCCC4=O)cc3)c(=O)c2cc1OCC | inactive
94 | COc1cccc(CNC(=O)c2ccc3c(c2)N(Cc2ccc(C(F)(F)F)cc2)C(=O)c2ccccc2S3)c1OC | inactive
95 | CCOc1ccc(CNC(=O)CCc2c(C)nn(-c3ccc(N4CCCCC4)nn3)c2C)cc1 | inactive
